# Activity calls are given as the source filed them.
# Key:
# [1] = E. coli DRC41 culture turbidity changes, primary screen, E. coli filamentation inducer project, strain DRC41, OD650, 48 h (AID 1152);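 also: E. coli MC1000 strain DRC41 lacking acrAB efflux pump and sulA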; settings: E. coli DRC41 (acrAB sulA), higher = more signal, called active from +8 up or from −8 down
# [2] = small-molecule binders of probe aLefty1, primary screen, biochemical, small-molecule microarray, 635/667 nm fluorescence (AID 1153); settings: higher = more signal;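 also: score merges spot fluorescence with signal-to-noise ratio from the scanned slide images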
# [3] = PSAC antagonists in infected red cells, primary screen, cell-based, P. falciparum Indochina, OD700, 1 h (AID 1154); settings: P. falciparum Indochina infected RBC osmotic lysis, higher = more signal, called active from +8 up or from −8 down
# [4] = PSAC antagonists in infected red cells, primary screen, cell-based, P. falciparum Indochina, OD700, 2 h (AID 1155);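 also: lysis reports solute entry through the parasite surface anion channel PSAC; channel blockers reduce lysis of infected cells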; settings: P. falciparum Indochina infected erythrocytes, osmotic lysis OD700; higher = more signal, called active from +8 up or from −8 down
# [5] = osmotic lysis modulators in infected erythrocytes, primary screen, PSAC antagonist project, cell-based, P. falciparum Indochina, OD700, 3 h (AID 1156); settings: higher = more signal, called active from +8 up or from −8 down
# [6] = PSAC antagonists in infected red cells, primary screen, cell-based, P. falciparum Indochina, OD700, 18 h (AID 1157); settings: P. falciparum Indochina infected erythrocytes, osmotic lysis OD700, 18 h; higher = more signal, called active from +8 up or from −8 down
# [7] = modulators of S6 phosphorylation in cells, primary screen, cell-based, A549, cytoblot, luminescence, serum-stimulated (AID 1158); settings: A549 phospho-S6 cytoblot, 5 h, higher = more signal;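 also: serum-stimulated A549 lung adenocarcinoma cells; signal is phosphorylated S6 detected by cytoblot immunostaining with HRP secondary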
# [8] = target: NADPH oxidase 2 (Homo sapiens) (UniProt P04839); assay: NOX2-dependent H2O2 signal modulators, primary screen, NOX inhibitor project, cell-based, HEK293-NOX2, PMA-stimulated, Amplex Red fluorescence (AID 1159); settings: 45 min, higher = more signal, called active from +8 up or from −8 down; also: test concentration not given here
# Chain of NADPH oxidase 2 (Homo sapiens) (P04839 whole entry, looked up): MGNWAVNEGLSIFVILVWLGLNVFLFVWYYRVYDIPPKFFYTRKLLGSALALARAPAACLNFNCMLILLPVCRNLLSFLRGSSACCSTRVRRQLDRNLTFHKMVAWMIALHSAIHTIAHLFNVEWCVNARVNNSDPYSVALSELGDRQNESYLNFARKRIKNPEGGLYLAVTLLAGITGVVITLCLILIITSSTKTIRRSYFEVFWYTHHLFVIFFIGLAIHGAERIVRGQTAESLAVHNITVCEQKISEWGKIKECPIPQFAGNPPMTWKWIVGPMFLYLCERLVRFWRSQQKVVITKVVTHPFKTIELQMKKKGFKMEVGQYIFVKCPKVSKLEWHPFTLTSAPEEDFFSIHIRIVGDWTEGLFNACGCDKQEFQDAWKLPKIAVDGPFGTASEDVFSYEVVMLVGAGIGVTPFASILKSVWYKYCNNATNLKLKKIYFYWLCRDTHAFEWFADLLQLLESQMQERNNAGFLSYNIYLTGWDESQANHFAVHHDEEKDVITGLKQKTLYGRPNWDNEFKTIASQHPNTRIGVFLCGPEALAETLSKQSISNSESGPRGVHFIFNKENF
# [9] = target: NADPH oxidase 4 (Homo sapiens) (UniProt Q9NPH5); assay: NOX4-dependent H2O2 signal modulators, primary screen, NOX inhibitor project, cell-based, HEK293-NOX4, tetracycline-induced, Amplex Red fluorescence (AID 1160); settings: 45 min, higher = more signal, called active from +8 up or from −8 down
# Chain of NADPH oxidase 4 (Homo sapiens) (Q9NPH5 whole entry, looked up): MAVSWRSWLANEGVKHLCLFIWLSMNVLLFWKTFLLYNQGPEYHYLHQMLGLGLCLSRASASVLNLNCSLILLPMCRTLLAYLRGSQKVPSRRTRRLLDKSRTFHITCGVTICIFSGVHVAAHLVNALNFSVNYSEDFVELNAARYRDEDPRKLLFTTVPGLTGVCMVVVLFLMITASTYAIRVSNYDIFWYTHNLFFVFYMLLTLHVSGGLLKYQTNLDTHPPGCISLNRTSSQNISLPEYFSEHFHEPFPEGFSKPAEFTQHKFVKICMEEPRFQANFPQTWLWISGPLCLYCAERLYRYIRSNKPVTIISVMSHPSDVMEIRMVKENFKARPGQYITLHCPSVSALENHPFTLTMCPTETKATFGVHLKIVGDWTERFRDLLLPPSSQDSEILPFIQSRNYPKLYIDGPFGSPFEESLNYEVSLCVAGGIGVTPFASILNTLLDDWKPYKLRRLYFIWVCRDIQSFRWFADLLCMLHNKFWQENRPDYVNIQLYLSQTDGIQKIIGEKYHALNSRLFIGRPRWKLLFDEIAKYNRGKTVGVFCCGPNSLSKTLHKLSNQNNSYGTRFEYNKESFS
# [10] = target: NADPH oxidase 5 (Homo sapiens) (UniProt Q96PH1); assay: NOX5-dependent H2O2 signal modulators, primary screen, NOX inhibitor project, cell-based, HEK293-NOX5, Amplex Red fluorescence (AID 1161); settings: HEK293-NOX5, ionomycin, 45 min, higher = more signal
# Chain of NADPH oxidase 5 (Homo sapiens) (Q96PH1 whole entry, looked up): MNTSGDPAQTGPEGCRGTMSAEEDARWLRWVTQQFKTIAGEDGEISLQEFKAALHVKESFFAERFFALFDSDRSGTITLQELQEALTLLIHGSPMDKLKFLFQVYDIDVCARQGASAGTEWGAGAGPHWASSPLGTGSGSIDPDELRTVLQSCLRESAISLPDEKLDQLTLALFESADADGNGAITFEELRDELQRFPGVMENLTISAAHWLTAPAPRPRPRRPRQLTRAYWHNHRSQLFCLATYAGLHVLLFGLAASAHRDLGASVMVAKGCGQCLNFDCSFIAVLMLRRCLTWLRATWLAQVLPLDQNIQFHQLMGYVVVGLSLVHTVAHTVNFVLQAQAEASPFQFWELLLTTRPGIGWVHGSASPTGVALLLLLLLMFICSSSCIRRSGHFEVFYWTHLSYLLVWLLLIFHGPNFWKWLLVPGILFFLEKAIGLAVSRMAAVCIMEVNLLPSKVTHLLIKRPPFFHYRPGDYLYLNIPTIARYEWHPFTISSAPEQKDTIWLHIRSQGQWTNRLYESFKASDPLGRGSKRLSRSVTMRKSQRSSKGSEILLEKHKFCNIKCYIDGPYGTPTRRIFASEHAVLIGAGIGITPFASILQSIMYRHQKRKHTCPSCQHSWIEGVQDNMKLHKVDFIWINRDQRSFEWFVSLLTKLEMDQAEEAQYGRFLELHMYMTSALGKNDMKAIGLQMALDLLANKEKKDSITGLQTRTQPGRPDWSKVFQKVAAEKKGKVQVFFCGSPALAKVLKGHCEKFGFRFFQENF
SMILES,z-score [1],composite z-score [2],z-score [3],z-score [4],z-score [5],z-score [6],z-score [7],z-score [8],z-score [9],z-score [10]
[N-]=[N+]=NCc1ccccc1[C@H]1OC(c2ccc(OCCCO)cc2)=N[C@@]1(Cc1ccccc1N=[N+]=[N-])C(=O)NCCN1CCOCC1,0.0417 (inactive),0.194,24.7 (active),16.2 (active),1.7 (inactive),1.85 (inactive),-0.0338,-0.753 (inactive),-0.358 (inactive),1.41
CC(C)CCC[C@@H](C)[C@H]1CC[C@@]2(C)C3=C(CC[C@]12C)[C@@]1(C)CC[C@H](OC(=O)c2ccc(N)cc2)C(C)(C)C1CC3 (stereo not given in full),3.27 (inactive),-0.278,-1.05 (inactive),-1.26 (inactive),-0.492 (inactive),-2.86 (inactive),1.93,-0.759 (inactive),0.253 (inactive),0.807
CCCCC(=C=CC[C@H](O)c1cccc(OCCO)c1)C[C@H](O)COCc1ccccc1,0.483 (inactive),-0.0984,15.3 (active),2.48 (inactive),0.658 (inactive),1.02 (inactive),0.949,-2.67 (inactive),-1.29 (inactive),-2.41
COCCOC(=O)N1C(=O)[C@@]2(c3cc(C#Cc4ccc(OC)cc4)ccc31)[C@H](C(N)=O)[C@H]1C(=O)O[C@H](c3ccccc3)[C@H](c3ccccc3)N1[C@@H]2c1ccc(OCCO)cc1,0.79 (inactive),1.45,21.2 (active),5.69 (inactive),1.75 (inactive),1.95 (inactive),-0.0813,0.933 (inactive),-0.164 (inactive),1.86
COC(=O)[C@@]1(Cc2ccc(OC)cc2)[C@H]2c3cc(C(=O)N(C)C)n(Cc4cc(F)c(F)c(F)c4)c3C[C@H]2CN1C(=O)c1ccccc1,-1.69 (inactive),0.946,3.64 (inactive),0.0174 (inactive),1.3 (inactive),-1.37 (inactive),0.968,-2.92 (inactive),-1.41 (inactive),-2.54
CO[C@H]1O[C@H](CO)[C@@H](OC(=O)Nc2cccc(F)c2)[C@H](OC(=O)Nc2ccc3c(c2)OCO3)[C@H]1OC(=O)Nc1ccc2c(c1)OCO2,0.903 (inactive),0.236,6.15 (inactive),0.462 (inactive),0.521 (inactive),0.643 (inactive),-0.0353,-3.15 (inactive),-0.681 (inactive),-2.02
C=CCN1C(=O)[C@@]2(O[C@@H](CCn3cc([C@H](O)c4ccccc4)nn3)[C@H]([Si](C)(C)c3ccc(OC)cc3)[C@H]2C)c2cc(NC(=O)c3ccc(OC)cc3)ccc21,0.55 (inactive),-0.0016,6.81 (inactive),1.77 (inactive),1.39 (inactive),1.38 (inactive),0.689,0.106 (inactive),0.863 (inactive),0.583
COCCOC(=O)N1C(=O)[C@@]2(c3cc(C#CC4(O)CCCCCC4)ccc31)[C@H](C(=O)NC[C@H](O)c1ccccc1)[C@H]1C(=O)O[C@H](c3ccccc3)[C@H](c3ccccc3)N1[C@@H]2c1ccc(OCCO)cc1,1.07 (inactive),-0.007,3.85 (inactive),1.58 (inactive),-1.29 (inactive),1.03 (inactive),0.0102,1.55 (inactive),1.01 (inactive),0.979
CCOC(=O)C1=CC[C@@H](c2ccccc2)N(S(=O)(=O)c2ccc(C)cc2)[C@H]1C=C(C)C,-0.179 (inactive),0.129,2.27 (inactive),1.42 (inactive),-0.627 (inactive),0.756 (inactive),-0.459,-0.0156 (inactive),1.39 (inactive),1.43
COCCOC(=O)N1C(=O)[C@@]2(c3cc(C#CCC(C(=O)OC)C(=O)OC)ccc31)[C@H](C(=O)N1CCCCCCC1)[C@H]1C(=O)O[C@H](c3ccccc3)[C@H](c3ccccc3)N1[C@@H]2c1ccc(O)cc1,0.683 (inactive),2.46,0.915 (inactive),0.444 (inactive),0.678 (inactive),0.336 (inactive),-0.0955,1.32 (inactive),-0.378 (inactive),1.01
C=CC[C@@]1(C(=O)NCC(O)CO)N=C(c2ccc(OCCCO)cc2)O[C@@H]1c1ccccc1 (stereo not given in full),0.529 (inactive),0.366,22.6 (active),4.36 (inactive),1.12 (inactive),0.394 (inactive),-0.0453,0.325 (inactive),1.02 (inactive),1.69
C#CCNS(=O)(=O)N(C)C,1.14 (inactive),-0.103,0.132 (inactive),0.262 (inactive),-0.395 (inactive),0.0625 (inactive),0.32,-0.533 (inactive),0.183 (inactive),0.112
CC(C)CCC[C@@H](C)[C@H]1CC[C@@]2(C)C3=C(CC[C@]12C)[C@@]1(C)CC[C@H](OC(=O)C(C)(C)C)C(C)(C)C1CC3 (stereo not given in full),0.836 (inactive),-0.374,-0.0452 (inactive),-0.698 (inactive),-0.647 (inactive),-1.07 (inactive),2.9,0.249 (inactive),0.4 (inactive),1.29
CC1C=C(CCCO)C=C(C(=O)OCCS(C)(=O)=O)C(C(=O)OCCS(C)(=O)=O)=CN1Cc1cccc(OC(F)(F)F)c1 (stereo not given),-0.311 (inactive),0.304,1.81 (inactive),0.45 (inactive),0.714 (inactive),0.283 (inactive),0.402,-1.97 (inactive),-0.729 (inactive),-1.67
CC(C)C[C@H]1NC(=O)[C@H](C)NC(=O)[C@@]23C(=O)N[C@@H](Cc4ccccc4)C2[C@H](C)[C@@]2(C)O[C@H]2C3/C=C/C/C=C\CNC1=O (stereo not given in full),-1.07 (inactive),-0.774,2.71 (inactive),-0.169 (inactive),0.137 (inactive),0.11 (inactive),0.0246,-0.232 (inactive),0.83 (inactive),-0.234
CC(C)CN1C(=O)[C@@]2(Cc3ccccc31)c1ccccc1C(=O)N(Cc1ccccc1)[C@H]2c1ccc(CO)cc1,-0.731 (inactive),-0.702,0.0889 (inactive),-0.719 (inactive),0.27 (inactive),0.157 (inactive),0.148,0.439 (inactive),-0.348 (inactive),-0.498
CCOC(=O)C[C@H]1[C@H](OC(=O)Cc2ccc3c(c2)OCO3)[C@@H](NC(=O)c2ccccc2)c2cc(OCCCO)ccc2N1C(=O)c1ccc2ccccc2n1,2.15 (inactive),0.031,6.69 (inactive),-0.0918 (inactive),-1.04 (inactive),-1.23 (inactive),0.873,-0.357 (inactive),1.16 (inactive),0.27
OCc1ccc(-c2cc[n+](Cc3cccc(OC(F)(F)F)c3)cc2)cc1,0.0027 (inactive),0.423,0.51 (inactive),0.409 (inactive),-0.445 (inactive),-0.0616 (inactive),-0.104,-0.316 (inactive),-0.0783 (inactive),-3.79
COc1ccc(CCNC(=O)[C@@H]2c3ccccc3C(=O)N(Cc3ccccc3C(F)(F)F)[C@H]2c2ccc(CO)cc2)cc1,0.163 (inactive),-0.144,3.68 (inactive),0.252 (inactive),1.73 (inactive),0.694 (inactive),-0.366,-0.536 (inactive),-2.38 (inactive),-3.69
C[N+](C)(C)CCCCCCNC(=O)[C@@H]1C[C@@H]2C(=O)NCC(=O)N2[C@@H]1c1ccc(O)cc1,0.109 (inactive),0.0984,0.451 (inactive),-0.196 (inactive),-1.53 (inactive),-0.238 (inactive),-0.727,0.823 (inactive),0.899 (inactive),-0.757
CC(C)[Si](C#C[Si](C(C)C)(C(C)C)C(C)C)(O[C@H](C)c1cn(Cc2cccc(Cl)c2)nn1)C(C)C,2.58 (inactive),-0.195,1.23 (inactive),0.881 (inactive),-0.125 (inactive),0.702 (inactive),0.712,0.501 (inactive),0.312 (inactive),-0.162
CCOC(=O)C1=CC[C@@H](c2cccc(Br)c2)N(S(=O)(=O)c2ccc(C)cc2)[C@H]1c1ccc([N+](=O)[O-])cc1,-1.22 (inactive),0.0509,1.27 (inactive),1.55 (inactive),-0.0988 (inactive),1.29 (inactive),-0.68,1.24 (inactive),0.77 (inactive),0.165
N#Cc1ccc(NN2C(C(O)c3ccco3)C=CC3C(=O)N(c4ccccc4)C(=O)C32)cc1 (stereo not given),-4.51 (inactive),0.135,7.71 (inactive),1.67 (inactive),1.12 (inactive),0.826 (inactive),-0.555,-0.911 (inactive),-4.51 (inactive),-2.69
COCCOC(=O)N1C(=O)[C@@]2(c3cc(C#CC4(O)CCCCCC4)ccc31)[C@H](C(=O)N1CCc3cc(OC)c(OC)cc3C1)[C@H]1C(=O)O[C@H](c3ccccc3)[C@H](c3ccccc3)N1[C@@H]2c1ccccc1OCCO,0.803 (inactive),0.496,1.39 (inactive),1.15 (inactive),0.496 (inactive),0.655 (inactive),-0.0095,2.73 (inactive),-0.879 (inactive),0.554
COc1ccc(C#Cc2ccc3c(c2)[C@]2(C(=O)N3)[C@H](c3ccc(OCCO)cc3)N3[C@H](c4ccccc4)[C@H](c4ccccc4)OC(=O)[C@H]3[C@@H]2C(=O)N2CCN(c3ncccn3)CC2)cc1,2.34 (inactive),0.0436,3.2 (inactive),0.964 (inactive),-1.48 (inactive),-0.856 (inactive),0.379,1.15 (inactive),0.706 (inactive),1.34

# — PubChem BioAssay
